These results are taken from PubChem BioAssay (Tox21).

Results filed as inconclusive are left out. Entries that show only a call come without a potency. Active and inactive are the calls of the source. Calls follow the shape of the dose curve; as a rule, active = well fitted activation curve with a large enough effect in the repeat runs; inconclusive = weak or mixed curves; inactive = flat fitted curve, though single readings scatter.
Potency is read from the fitted curve at half-maximal effect.

The target of the test is Nuclear receptor subfamily 1 group I member 2 (Homo sapiens) (UniProt O75469). Nature of the test: Human pregnane X receptor (PXR) activation by small molecules, qHTS assay (AID 1346985). Also: nearly all actives have a fitted effect of over 40% in size. The note with it: DPX-2 HepG2 CYP3A4-luciferase, 24 h; series mostly up to 38.3 µM. An excerpt: National Center for Advancing Translational Sciences [NCATS]
NIH Chemical Genomics Center [NCGC]
U.S. Environmental Protection Agency [EPA]
National Institutes of Environmental Health Sciences [NIEHS]
National Toxicology Program [NTP]
The Pregnane X receptor (PXR), a ligand activated nuclear receptor plays a critical role in the regulation of genes involved in drug metabolism and transporters. Activation of PXR may be involved in the unwanted adverse drug-drug interactions. […] Therefore, identification of compounds with the potential for PXR activation can be of importance in improving the efficacy of drugs with less toxicity and avoiding drug-drug interactions.
DPX-2 (Puracyp, Inc.) cell lines, used for screening against human PXR activation has HepG2 cells co-transfected with a PXR response element and a luciferase construct containing CYP3A4 promoter. Increase in luciferase activity can be used to identify the compounds that activate the PXR pathway.
DPX-2 cells were dispensed at 2,000 cells per well in 5uL of assay medium into white, solid-bottom 1536-well plates using a Multidrop Combi dispenser (Thermo Scientific). The assay plates were incubated at 37C for 5hr before transferring 23nL of test compounds dissolved in DMSO and positive control via Pintool station (Wako). The assay plates were incubated at 37C for 24hr. Then 5ul One-Glo assay reagent (Promega) was added to each plate by a Flying Reagent Dispenser (FRD, Aurora Discovery) and following 30 min incubation at room temperature, luciferase activity was quantified on a ViewLux plate reader (Perkin Elmer).
On the technique in general: In qHTS, concentration-response curves come from the screen itself.
Regarding `O=C(Nc1cccc(C(F)(F)F)c1)c1cc(Br)cc(Br)c1O`, the Potency entry is “inactive”.

With `C[C@@H]1C[C@H]2[C@@H]3CCC4=CC(=O)C=C[C@]4(C)[C@@]3(Cl)[C@@H](O)C[C@]2(C)[C@@]1(OC(=O)c1ccco1)C(=O)CCl`, the Potency was 4.47 µM (active).

For the molecule `O=C(Oc1cccc2cccnc12)c1ccccc1`, the Potency result was “inactive”.

On to `CCOC(=O)/C=C(C)/C=C/C=C(C)/C=C/c1c(C)cc(OC)c(C)c1C`, for which the Potency result was “inactive”.

For the molecule `O=c1c(-c2ccccc2)c1-c1ccccc1`, the Potency result is “inactive”.

In the case of `O=C1Cc2cc(CCN3CCN(c4nsc5ccccc45)CC3)c(Cl)cc2N1`, the Potency result is “inactive”.

In the case of `Cc1c(C)c2c(c(C)c1OC(=O)CCC(=O)O)CC[C@@](C)(CCC[C@H](C)CCC[C@H](C)CCCC(C)C)O2`, the Potency result was “inactive”.

Regarding `CN(C)[C@@H]1C(=O)C(C(N)=O)=C(O)[C@@]2(O)C(=O)C3=C(O)c4c(O)ccc(Cl)c4[C@@H](O)[C@H]3C[C@@H]12`, the Potency result is “inactive”.

Regarding `Cn1cc(C(=O)[C@@H]2CCc3nc[nH]c3C2)c2ccccc21`, the Potency result was “inactive”.

As to `O=C(Nc1ccc(Oc2ccc(Cl)cc2)c(Cl)c1)c1cc(I)cc(I)c1O`, the Potency was 22.4 µM (active).

As for `CCOc1ccc2nc3cc(N)ccc3c(N)c2c1`, the Potency entry is “inactive”.

Consider `CCN1/C(=C/C=C/c2sc3ccccc3[n+]2CC)Sc2ccccc21`, for which the Potency entry is “inactive”.

`CCOC(=O)O[C@]1(C(=O)OCCl)CC[C@H]2[C@@H]3CCC4=CC(=O)C=C[C@]4(C)[C@H]3[C@@H](O)C[C@@]21C`: the Potency is 14.1 µM (active).

For `CCCC(=O)OC[C@@H](OC(=O)CCC)[C@@H](OC(=O)CCC)[C@H](Cn1c2nc(=O)[nH]c(=O)c-2nc2cc(C)c(C)cc21)OC(=O)CCC`, the Potency result is “inactive”.

On to `Cc1cc(O)c2ccccc2c1O`, for which the Potency result is “inactive”.

Consider `COc1ccc(C(=O)/C(Br)=C\C(=O)O)cc1`, for which the Potency entry was “inactive”.

Take `NC(=O)NS(=O)(=O)c1ccc(N)cc1`: the Potency entry was “inactive”.

In the case of `O=c1[nH]cnc2nc[nH]c12`, the Potency result is “inactive”.

For `Clc1ccccc1C(c1ccccc1)(c1ccccc1)n1ccnc1`, the Potency was 3.98 µM (active).

Consider `[O-][n+]1ccccc1SSc1cccc[n+]1[O-]`, for which the Potency is 11.2 µM (active).

On to `CN1CCN(CCC(=O)N2c3ccccc3Sc3ccc(C(F)(F)F)cc32)CC1`, for which the Potency was 15.8 µM (active).

As to `COc1ccc(CN2CCN(C(c3ccc(F)cc3)c3ccc(F)cc3)CC2)c(OC)c1OC`, the Potency entry is “inactive”.

As to `CC(C)(C)C(=O)OCOC(=O)[C@@H]1N2C(=O)[C@@H](NC(=O)[C@H](N)c3ccccc3)[C@H]2SC1(C)C`, the Potency result was “inactive”.

`NC(=O)CC[C@@H]1NC(=O)[C@H](Cc2ccccc2)NC(=O)[C@H](Cc2ccc(O)cc2)NC(=O)CCSSC[C@@H](C(=O)N2CCC[C@H]2C(=O)N[C@@H](CCCN=C(N)N)C(=O)NCC(N)=O)NC(=O)[C@H](CC(N)=O)NC1=O`: the Potency result is “inactive”.

For the molecule `CCC1=C[C@@H]2CN(C1)Cc1c([nH]c3ccccc13)[C@@](C(=O)OC)(c1cc3c(cc1OC)N(C)[C@H]1[C@@](O)(C(=O)OC)[C@H](OC(C)=O)[C@]4(CC)C=CCN5CC[C@]31[C@@H]54)C2`, the Potency is 8.91 µM (active).

As for `CC[C@@]1(O)C(=O)OCc2c1cc1n(c2=O)Cc2cc3c(CN(C)C)c(O)ccc3nc2-1`, the Potency entry is “inactive”.

With `Cc1cc(C2CCCCC2)n(O)c(=O)c1`, the Potency entry was “inactive”.

As to `O=C(N/N=C/c1ccccc1O)c1ccncc1`, the Potency result was “inactive”.

Regarding `CC1=C(C(=O)OC(C)C)C(c2cccc([N+](=O)[O-])c2)C(C(=O)OC2CN(C(c3ccccc3)c3ccccc3)C2)=C(N)N1` (stereo not given), the Potency was 7.08 µM (active).

Take `Cc1ccc(O)c2ncccc12`: the Potency result was “inactive”.

On to `COc1ccc(-c2ccc3cc(C(=O)O)ccc3c2)cc1C12CC3CC(CC(C3)C1)C2`, for which the Potency entry was “inactive”.

For the molecule `CC(=O)SC[C@@H](Cc1ccccc1)C(=O)NCC(=O)OCc1ccccc1`, the Potency result is “inactive”.

`CCCCCCC[N+](CC)(CC)CCCCc1ccc(Cl)cc1`: the Potency result was “inactive”.

For the molecule `COc1cc(/C=C/C(=O)O[C@H]2CC[C@]34C[C@]35CC[C@]3(C)[C@@H]([C@H](C)CCC=C(C)C)CC[C@@]3(C)[C@@H]5CC[C@H]4C2(C)C)ccc1O`, the Potency result is “inactive”.

With `CCN(CC)CCCC(C)Nc1c2ccc(Cl)cc2nc2ccc(OC)cc12` (stereo not given), the Potency entry was “inactive”.

As for `CCCCCCCCCCCCCCCC[N+](C)(C)CCN(Cc1ccc(OC)cc1)c1ncccn1`, the Potency result was “inactive”.

As for `CC(=O)N1CCN(c2ccc(OC[C@H]3CO[C@](Cn4ccnc4)(c4ccc(Cl)cc4Cl)O3)cc2)CC1`, the Potency result was “inactive”.

`Clc1ccc2nsnc2c1NC1=NCCN1`: the Potency entry was “inactive”.

Take `N/C(=N\N=C\c1ccc(Cl)cc1)N/N=C/c1ccc(Cl)cc1`: the Potency result was “inactive”.

In the case of `Oc1c(Cl)cc(Cl)c2cccnc12`, the Potency was 28.2 µM (active).
